Most compounds without a hit are left out; they make up all but 19% or so of the library.
TDP1 cell noCPT = qHTS for Inhibitors of human tyrosyl-DNA phosphodiesterase 1 (TDP1): qHTS in cells in absence of CPT. DT40 Tdp1-/- hTDP1 cells, no CPT, ATP luminescence, 48 h. Potency, µM (doses to about 46.2 µM), hits mostly inhibitors. 420,000 tested, 15% active. AID 686978, 2013; note: nearly all actives have a fitted effect of over 55% in size
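Stably hTDP1-transfected Tdp1-null chicken DT40 cells were treated with library compounds minus camptothecin and grown for at least 48 hr at 37 °C, after which cellular ATP was quantified by luminescence.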
HT1080-NT tox = kills 2HG-producing HT-1080-NT fibrosarcoma cells | HT-1080-NT fibrosarcoma viability, CellTiter-Glo ATP luminescence, 48 h | Potency, µM (series often up to 46.1 µM), hits mostly cytotoxic | 360,000 tested, 1.6% active | AID 686970;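 note: NT is the 2HG producing partner of a matched IDH1 knockdown line; nearly all actives have a fitted effect of over 55% in size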
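Compounds were tested in concentration-response format on HT-1080-NT cells for 48 hours at 37 degrees C. Cell viability came from CellTiter-Glo luminescence; curves were classified by r2, response magnitude and activity.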
TDP1 cell CPT = DT40-hTDP1 cell growth loss with CPT. chicken DT40 Tdp1-/-;hTDP1 cells + 20 nM CPT, ATP luminescence, 48 h. Potency, µM (titrated, usually from 46.2 µM), actives largely listed as inhibitors. 420,000 tested, 12% active; note: nearly all actives have a fitted effect of over 55% in size
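Cell growth measured by CellTiter-Glo luminescence after a minimum 48 h, 37 C compound exposure with 20 nM CPT in Tdp1-knockout DT40 cells stably expressing hTDP1, seeded 400/well; qHTS titration format.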
IL-1B inflam inh = inhibitors of inflammasome signaling (IL-1 beta secretion) | THP-1 LPS/ATP IL-1B secretion, AlphaLISA, 16 h; active compounds read low | activity change, % at 57.5 µM | 360,000 tested, 4.7% active | AID 743279; in the data active = activity change below about -50%; inconclusive = mostly about -30% to -49%
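Secreted IL-1B measured by AlphaLISA bead assay after 16 h compound exposure of THP-1 cells; compounds (final up to 57.5 uM) added 1 h before LPS (250 ng/mL) and ATP (1.25 mM) stimulation; lower signal means less secretion.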
HT1080 IDH1KD tx = toxicity to HT-1080 IDH1 knockdown cells (counter line). Potency, µM (titrated, usually from 46.1 µM), hits mostly cytotoxic. 360,000 tested, 2% active. HT-1080 IDH1 knockdown viability, ATP luminescence, 48 h
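In this qHTS, HT-1080 cells depleted of IDH1 are exposed for 48 h at 37 °C to compound titrations. Toxicity is scored from CellTiter-Glo luminescence, with DMSO as full viability and medium alone as none.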
A number is an active result; n = inactive; u = inconclusive; x = no result shown; [ ] = remark or other dose. Unless noted, calls come from the whole dose curve; as a rule, active = well fitted curve in the direction sought with a large enough effect; inconclusive = small, poorly fitted or top-dose-only effect, or another doubt; inactive = no such curve, though single readings can be large; an effect the other way counts as inactive or inconclusive.

SMILES	TDP1 cell noCPT	HT1080-NT tox	TDP1 cell CPT	IL-1B inflam inh	HT1080 IDH1KD tx
Cc1ccc(S(=O)(=O)N2CCN(C(=O)COC(=O)CNC(=O)c3ccccc3F)CC2)c(C)c1	n	n	n	n	n
CC(NC(=O)c1cccc(Nc2nc3ccccc3n3nnnc23)c1)c1ccccc1 (stereo not drawn)	7.3µM	x	9.2µM	x	x
COCC(=O)N1CCC(Oc2ccc(C(=O)NC(C)c3nc(C)sc3C)cc2)CC1 (stereo not drawn)	n	n	n	n	n
CCOC(=O)c1cccc(NC(=O)CC(c2ccc(F)cc2)N2Cc3ccccc3C2=O)c1 (stereo not drawn)	26µM	x	u	x	x
CC(C)C(N)c1csc(NC(=O)Nc2ccc(OC(F)(F)F)cc2)n1 (stereo not drawn)	23µM	8.2µM	u	-70	21µM
O=C(NCC1CCCO1)c1ccc(NC(=O)c2cccc([N+](=O)[O-])c2)cc1 (stereo not drawn)	u	n	n	n	n
OC[C@@H]1CN(Cc2cccs2)C[C@H](n2cnc3c(NC4CCC4)ncnc32)O1	n	u	n	n	n
Cc1cc(=O)[nH]c2ccccc12	n	n	u	n	n
CCc1ccc(OCC(=O)Nc2nnc(C3CCCC3)s2)cc1	n	n	n	n	n
Cc1cc(N2CCN(C(=O)c3ccco3)CC2)nc(-c2ccccc2)n1	18µM	n	u	u	n
O=C(CSc1nc(Nc2ccccc2)nc(N2CCOCC2)n1)N1CCCC1	21µM	n	u	-53	n[9.24 µM]
COc1cc(-c2noc(C)c2C(=O)NCCCN2CCOCC2)cc(OC)c1OC	n	n	n	n	n
COc1ccc(CCNC(=O)Cc2c(C)c3cc4c(C)coc4cc3oc2=O)cc1OC	n	x	n	x	x
O=c1c2c(-c3ccccc3)csc2nc2c3ccccc3c(NCCN3CCOCC3)nn12	5.2µM	15µM	8.2µM	-101	10µM
Cc1ccc(C2(C)NC(=O)N(CC(=O)Nc3cc(S(=O)(=O)N(C)C)ccc3C)C2=O)cc1 (stereo not drawn)	u	n	u	n	n
COc1ccc(OC)c(NC(=O)COC(=O)c2ccc(OC)c(S(=O)(=O)N3CCOCC3)c2)c1	n	n	n	n	n
CCOC(=O)c1ccc(NC(=O)c2c(NCc3sccc3C)sc3c2CCCCC3)cc1	21µM	x	12µM	x	x
Cc1c(NC(=O)COc2ncnc3ccccc23)c(=O)n(-c2ccccc2)n1C	n	n	n	n	n
CCOC(=O)C1CCN(C(=O)c2cc3cc(C)ccc3[nH]2)CC1	u	n	n	n	n
COc1cccc(OCCNC(=O)CSc2ccc(C(F)(F)F)cc2[N+](=O)[O-])c1	15µM	n	15µM	n	n
CC(C)c1cc(/C=C(\C#N)C(=O)NCCCc2ccccc2)cc(C(C)C)c1O	21µM	x	21µM	x	x
CSc1ccccc1NC(=O)CN(C)CC(=O)Nc1cc(C)ccc1C	21µM	n	n	n	n
Cc1ccccc1C(=O)NC1CCN(C(=O)Nc2ccccc2Cl)CC1	u	n	n	u	n
CCCCc1c(C)nn(-c2nnc3c4ccccc4n(C)c3n2)c1C	23µM	n	23µM	n	n
O=C(Nc1nnc(SCc2ccc(F)cc2)s1)C1Cc2ccccc2CN1C(=O)c1ccco1 (stereo not drawn)	u	n	n	-78	n
SMILES	TDP1 cell noCPT	HT1080-NT tox	TDP1 cell CPT	IL-1B inflam inh	HT1080 IDH1KD tx
ON=Cc1ccnc2ccccc12	u	n	n	n	n
CCc1nc(CN2CCN(c3cc(C(F)(F)F)ccn3)CC2)c(C)[nH]1	16.4µM	n	23.1µM	n	n
CCC(Cc1ccccc1)NC(=O)CSc1ccsc1[N+](=O)[O-] (stereo not drawn)	u	n	n	n	n
CC(=O)C[C@H]1c2ccccc2S(=O)(=O)N1c1ccccc1	n	n	u	n	n
Cc1cc(NC(=O)CSC2=Nc3ccccc3C3=NC(Cc4ccccc4)C(=O)N23)n[nH]1 (stereo not drawn)	n	n	n	n	n
COc1ccc(CNC(=O)CSc2ccsc2[N+](=O)[O-])cc1	n	n	u	-59	n
O=C(Nc1cc(-c2ccccc2)sc1C(=O)O)c1cccc(F)c1	15µM	n	u	n	n
Cc1onc(-c2ccccc2)c1CNC(=O)Nc1ccc(C(F)(F)F)cc1	16.4µM	n	u	x	u

Screening results (PubChem)
